# Screening results: PubChem, several laboratories
# Only some compounds are listed: those with a hit (about 8.9% of all), similar ones and a draw of the others.
# mHtt clearance: compounds clearing mutant huntingtin protein. HeLa Exon1htt(103Q)mCFP, aggregate imaging; zero = plate's median compound well. inhibition, % at 1.5 µM. actives 0.42% (n = 47,000). AID 853;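 active = inhibition of aggregate fluorescence above about 70%, also judged a hit by eye on the cell image, limit read from the data, passing the limit was not always enough; inconclusive = no rule stated for this call; inactive = not judged a hit on image review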;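 note: cells exposed to compound for three days before fixation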
# WNV NS2B-NS3 inh: inhibitors of West Nile virus NS2B-NS3 protease. WNV NS2B-NS3 protease, fluorogenic substrate Ex360/Em465; stronger effect = lower value. AID 577. actives 0.18% (n = 65,000). z-score (no concentration beside the values). P06935; in the data active = z-score below about -3
# M1 agonist: M1 muscarinic receptor agonism. CHO-M1 cells, Fluo-4 calcium fluorescence, agonist mode; stronger effect = higher value. B-score at 10 µM. actives 3% (n = 64,000);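 active = fluorescence rise, raw or as B-score row- and column-corrected plate score, outside the 99.7% band of its plate's samples, either direction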
# D1 mod: allosteric modulators of human D1 dopamine receptor. P21728. B-score at 10 µM. HEK293 D1, CRE-luciferase, dopamine EC30 potentiation; actives deviate in either direction. actives 5.9% (n = 58,000);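 active = luminescence count or its row- and column-corrected plate score outside the 99.7% band of the plate's sample wells, on either side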
# M1 antagonist: blocks the rat M1 muscarinic receptor response to acetylcholine. P08482. CHO-M1 cells, Fluo-4 calcium, ACh EC80 antagonist mode; stronger effect = lower value. B-score at 10 µM. actives 3.4% (n = 64,000). AID 628;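 active = calcium fluorescence response, raw or row-and-column corrected B-score, differing from the plate sample mean either way at a set confidence level, mostly lower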
# M1 agonist conf: confirmation of rat M1 muscarinic receptor agonists; AID 1488; CHO-M1 cells, Fluo-4 calcium fluorescence, agonist mode; actives lie on both sides; shares compounds with M1 agonist; fluorescence change (max-min) at 10 µM; actives 19% (n = 1,700);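 active = fluorescence change differs from the solvent-only DMSO control mean at a set confidence level in both duplicate runs; inconclusive = differs from solvent-only control mean in just one of two runs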;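 note: an EC20 dose of acetylcholine follows compound addition during the same imaging run; raw fluorescence intensity difference in instrument units with no normalization to controls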
# M4 agonist ctr: rat M4 muscarinic agonism, M1 counter-screen | fluorescence change (max-min) at 10 µM | CHO M4/Gqi5 cells, Fluo-4 calcium fluorescence, agonist mode; actives lie on both sides | actives 9% (n = 1,700) | shares compounds with M1 agonist | AID 1741;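 active = fluorescence change differing from the plate's solvent-only control wells at 99.7% confidence in both duplicates, whether higher or lower; inconclusive = differs from solvent controls in only one of two duplicates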
# Target sequence (P08485 whole entry, looked up): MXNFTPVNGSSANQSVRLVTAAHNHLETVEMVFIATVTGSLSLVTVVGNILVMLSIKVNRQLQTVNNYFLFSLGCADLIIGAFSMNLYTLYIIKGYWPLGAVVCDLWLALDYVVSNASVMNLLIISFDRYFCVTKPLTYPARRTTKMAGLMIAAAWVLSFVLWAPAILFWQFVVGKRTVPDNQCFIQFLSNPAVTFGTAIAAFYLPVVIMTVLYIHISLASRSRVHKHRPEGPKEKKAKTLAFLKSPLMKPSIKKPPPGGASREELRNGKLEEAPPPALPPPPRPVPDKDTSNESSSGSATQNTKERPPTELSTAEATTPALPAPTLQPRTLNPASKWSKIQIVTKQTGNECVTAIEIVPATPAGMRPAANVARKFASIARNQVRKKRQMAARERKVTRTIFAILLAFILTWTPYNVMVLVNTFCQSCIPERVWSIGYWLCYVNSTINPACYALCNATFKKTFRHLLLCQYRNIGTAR
# * hit, by the source's call; i = inactive; ? = inconclusive; nt = no result shown.
SMILES,mHtt clearance,WNV NS2B-NS3 inh,M1 agonist,D1 mod,M1 antagonist,M1 agonist conf,M4 agonist ctr
CC(C)n1nnnc1SCC(=O)NCc1ccc2c(c1)OCO2,37.4,nt,nt,nt,nt,nt,nt
Cc1ccc(CNC(=O)c2cn(C3CCCC3)c(=O)c3c2c2ccccc2n3C)o1,nt,-1.33,1.32,-1.02,-1.52,nt,nt
CCOC(=O)c1[nH]c(C)c(C(=O)Nc2cc(OC)ccc2OC)c1C,i,-0.88,0.165,1.91,0.181,nt,nt
COCCCn1c(=N)c(C(=O)NCc2ccc3c(c2)OCO3)cc2c(=O)n3ccccc3nc21,-29.1,-1.04,-0.771,-2.04,-1.98,nt,nt
Fc1ccc(OCCOCCNCC2CCCO2)cc1 (stereo not given),-0.5,-0.02,-0.133,nt,-0.207,nt,nt
CCOCCCNC(=O)c1ccc(CS(=O)(=O)Cc2ccc(C)cc2)o1,14.0,-1.17,-0.948,-0.519,0.398,nt,nt
Nc1nnc(N2CCCCC2)s1,nt,-0.01,-0.108,0.33,0.465,nt,nt
Cc1c(C(=O)Nc2cccc(Cl)c2)oc2ccc(S(=O)(=O)N3CCC4(CC3)OCCO4)cc12,13.0,-0.76,3.57*,1.17,-1.33,-3.41,-20.3
Cn1c(=O)c(C(=S)NC(=O)C2CC2)c(N)n(Cc2ccccc2)c1=O,nt,0.64,-0.214,0.412,-0.241,nt,nt
O=C(CCCn1c(=O)[nH]c2ccsc2c1=O)NCc1cccs1,nt,-0.16,0.176,-0.322,0.228,nt,nt
O=C(Cc1ccccc1)Nc1ccccc1CO,nt,1.48,0.19,-0.0539,0.688,nt,nt
CCOC(=O)C1CCN(c2nc3ccccc3nc2C(C#N)C(=O)OC(C)COC)CC1 (stereo not given),nt,0.41,6.21*,nt,-0.0913,?,-52.4
CCN(C(=O)COc1cc(=O)n(CC)c2ccccc12)c1cccc(Cl)c1,-33.0,-0.34,4.36*,-0.608,-0.745,-15.3,-27.5
O=C(Nc1c(C(=O)NCc2ccco2)cnn1-c1ccccc1)c1ccc(F)cc1,22.3,0.22,-0.422,0.463,1.11,nt,nt
O=C(OCC#CCSc1nnc(-c2cccc3ccccc23)o1)c1cccs1,-7.8,0.46,18.3*,0.0942,-1.14,?,-29.9
COc1cccc(C2=CC(c3ccc(N(C)C)cc3)n3ncnc3N2)c1 (stereo not given),0.0,-0.87,2.2*,1.44,-0.316,-4.98,-40.1
O=C1CN(C(=O)c2ccc(Br)o2)C(c2ccc(F)cc2)c2cc(Cl)ccc2N1 (stereo not given),nt,-0.33,2.82*,1.3,-0.845,-14.6,?
COc1ccc(CC(=O)Nc2cccc(-c3nnc(-c4ccco4)o3)c2)cc1,7.3,-0.13,2.44,nt,-0.547,nt,nt
CCCOc1cccc(C(=O)Nc2cccnc2)c1,nt,0.09,-0.755,-0.108,-0.0823,nt,nt
O=C(CSc1nnc(Cc2cccs2)n1C1CCCCC1)N1CCCc2ccccc21,nt,0.08,3*,-0.0902,-2.15*,-8.92,-21.2
N#C/C(C(N)=O)=c1/ccc2c(c1)N1C3=C(CCCC3)CC3CCCCC31N=2 (stereo not given),-33.6,-0.45,5.2*,-4.65,-1.2,-22.4,-37.1
CN1CCN(/C=C2\SC(=S)NC2=O)CC1,nt,-0.18,-0.836,-0.0203,0.322,nt,nt
CCc1nnc(NC(=O)CSc2nnc(CSc3nc(C)cc(C)n3)n2CC)s1,28.8,0.38,0.57,-0.509,-1.25,nt,nt
N#C/C(=C/c1ccc(N2CCCCCC2)o1)c1ccc(F)cc1,nt,0.05,31.3*,0.0366,0.871,-2.84,?
O=C(CCCN1C(=O)c2ccccc2C1=O)Nc1ccccc1C(=O)N1CCOCC1,31.2,0.17,2.31*,-0.208,0.681,-18.9,-31
SMILES,mHtt clearance,WNV NS2B-NS3 inh,M1 agonist,D1 mod,M1 antagonist,M1 agonist conf,M4 agonist ctr
Cn1c(=O)c2c(nc(N3CCN(Cc4ccccc4)CC3)n2CCSc2ncccn2)n(C)c1=O,nt,-0.47,-0.389,-0.136,1.2,nt,nt
CCOC(=O)C1CCCN(c2c(Nc3cccc(C)c3)c(=O)c2=O)C1 (stereo not given),nt,2.17,-0.27,-0.0782,0.15,nt,nt
O=C(Nc1ccc(S(=O)(=O)N2CCCCC2)cc1)c1ccncc1,45.2,0.11,-2.86*,-1.08,-0.552,-22.3*,-72.2*
O=C(CN(CCc1ccccc1)C(=O)Cn1nnc(-c2cccs2)n1)NCc1ccco1,-3.9,0.81,-0.0136,nt,0.194,nt,nt
N#CC1=C(SCc2ccccc2)NC(=O)CC1c1ccco1 (stereo not given),nt,-0.02,4.33*,0.151,-0.462,-8.34,?
CCOC(=O)Cc1csc(SCC(=O)/C(C#N)=C(\C)N)n1,nt,-0.94,-0.705,-0.993,-0.375,nt,nt
O=C(COC(=O)CN1C(=O)C2CC=CCC2C1=O)Nc1cc(C(F)(F)F)ccc1N1CCOCC1 (stereo not given),nt,1.57,3.56*,0.812,-0.593,?,?
Cn1c(=O)oc2cc(S(=O)(=O)N3CCCc4ccccc43)ccc21,nt,-0.57,-0.247,nt,-1.22,nt,nt
c1ccc(Cn2ncc3c(NCc4ccco4)ncnc32)cc1,nt,0.26,-1.05,-0.139,-0.735,nt,nt
CCN1CCN(c2nc3c(C)cccn3c(=O)c2/C=C(\C#N)S(=O)(=O)c2ccccc2)CC1,nt,-0.79,8.91*,-1.01,-2.97,31.4,2.42
CC(=O)c1ccc(NC(=O)c2ccc(S(=O)(=O)N3CCCC3)cc2)cc1,16.2,0.12,nt,-0.0155,nt,nt,nt
CCc1nn(C(C)C(=O)NCCN2CCN(c3cccc(C)c3C)CC2)c(=O)c2cc3occc3n12 (stereo not given),nt,0.79,3.79*,-1.02,0.0304,?,-74.7
COc1ccccc1NC(=O)CSc1nnc(C)o1,18.2,-0.08,2.39*,0.0368,0.0781,-11.8,-29
CC(C)C(=O)NCCCc1ccccc1,-16.7,nt,nt,nt,nt,nt,nt
CCN1CCCC1CNC(=O)CS(=O)(=O)Cc1nc(-c2ccccc2C)oc1C (stereo not given),?,-0.74,-1.56,-0.665,-0.0714,nt,nt
COC(=O)c1cc(NC(=O)C2COc3ccccc3O2)ccc1Cl (stereo not given),31.9,-1.4,5.72*,nt,-0.602,-17.4,-33.1
Cc1occc1C(=O)NCc1ccccn1,-32.7,0.26,2.22*,-0.309,0.192,-2.78,-35.7
CCS(=O)(=O)NCC(c1cccnc1)N1CCN(c2ccc(F)cc2)CC1 (stereo not given),nt,-0.28,5.1*,-0.0349,-0.552,-10.8,-27.9
Nc1ccc(O)c(-c2nc3ccccc3s2)c1,-52.5,-0.93,-0.677,-0.342,0.528,nt,nt
CCOC(=O)c1sc(C)c2c1NC(C)(c1cccs1)NC2=O (stereo not given),nt,0.67,0.714,0.634,0.42,nt,nt
CC(C)N(Cc1nc(-c2ccc(Cl)cc2)no1)C(=O)CCC1CCCC1,-49.3,0.33,3.39*,-0.446,0.0266,?,-45.1
O=C(Oc1ccccc1C(=O)Oc1ccccc1)c1ccco1,-86.2,0.06,0.412,1.3,-0.234,nt,nt
Cc1c(C(=O)Nc2ccc(C(=O)O)cc2)cnn1C,-13.8,-1.02,-0.246,-0.289,-0.00357,nt,nt
